PubChem BioAssay AID588689 (Southern Research Specialized Biocontainment Screening …, 2011)
The whole screen tested about 340,000 compounds, of which about 1,000 (0.29%) were called active. Cut-off read from the data, not from the text of the source: inconclusive = inhibition above about 29% without an active follow-up result; inactive = below that. These entries were drawn from the full list. Results with a measured potency or affinity are listed apart.

Target: Genome polyprotein (Dengue virus type 2 (strain 16681-PDK53)) (UniProt P29991)
Sequence (P29991 whole entry, looked up): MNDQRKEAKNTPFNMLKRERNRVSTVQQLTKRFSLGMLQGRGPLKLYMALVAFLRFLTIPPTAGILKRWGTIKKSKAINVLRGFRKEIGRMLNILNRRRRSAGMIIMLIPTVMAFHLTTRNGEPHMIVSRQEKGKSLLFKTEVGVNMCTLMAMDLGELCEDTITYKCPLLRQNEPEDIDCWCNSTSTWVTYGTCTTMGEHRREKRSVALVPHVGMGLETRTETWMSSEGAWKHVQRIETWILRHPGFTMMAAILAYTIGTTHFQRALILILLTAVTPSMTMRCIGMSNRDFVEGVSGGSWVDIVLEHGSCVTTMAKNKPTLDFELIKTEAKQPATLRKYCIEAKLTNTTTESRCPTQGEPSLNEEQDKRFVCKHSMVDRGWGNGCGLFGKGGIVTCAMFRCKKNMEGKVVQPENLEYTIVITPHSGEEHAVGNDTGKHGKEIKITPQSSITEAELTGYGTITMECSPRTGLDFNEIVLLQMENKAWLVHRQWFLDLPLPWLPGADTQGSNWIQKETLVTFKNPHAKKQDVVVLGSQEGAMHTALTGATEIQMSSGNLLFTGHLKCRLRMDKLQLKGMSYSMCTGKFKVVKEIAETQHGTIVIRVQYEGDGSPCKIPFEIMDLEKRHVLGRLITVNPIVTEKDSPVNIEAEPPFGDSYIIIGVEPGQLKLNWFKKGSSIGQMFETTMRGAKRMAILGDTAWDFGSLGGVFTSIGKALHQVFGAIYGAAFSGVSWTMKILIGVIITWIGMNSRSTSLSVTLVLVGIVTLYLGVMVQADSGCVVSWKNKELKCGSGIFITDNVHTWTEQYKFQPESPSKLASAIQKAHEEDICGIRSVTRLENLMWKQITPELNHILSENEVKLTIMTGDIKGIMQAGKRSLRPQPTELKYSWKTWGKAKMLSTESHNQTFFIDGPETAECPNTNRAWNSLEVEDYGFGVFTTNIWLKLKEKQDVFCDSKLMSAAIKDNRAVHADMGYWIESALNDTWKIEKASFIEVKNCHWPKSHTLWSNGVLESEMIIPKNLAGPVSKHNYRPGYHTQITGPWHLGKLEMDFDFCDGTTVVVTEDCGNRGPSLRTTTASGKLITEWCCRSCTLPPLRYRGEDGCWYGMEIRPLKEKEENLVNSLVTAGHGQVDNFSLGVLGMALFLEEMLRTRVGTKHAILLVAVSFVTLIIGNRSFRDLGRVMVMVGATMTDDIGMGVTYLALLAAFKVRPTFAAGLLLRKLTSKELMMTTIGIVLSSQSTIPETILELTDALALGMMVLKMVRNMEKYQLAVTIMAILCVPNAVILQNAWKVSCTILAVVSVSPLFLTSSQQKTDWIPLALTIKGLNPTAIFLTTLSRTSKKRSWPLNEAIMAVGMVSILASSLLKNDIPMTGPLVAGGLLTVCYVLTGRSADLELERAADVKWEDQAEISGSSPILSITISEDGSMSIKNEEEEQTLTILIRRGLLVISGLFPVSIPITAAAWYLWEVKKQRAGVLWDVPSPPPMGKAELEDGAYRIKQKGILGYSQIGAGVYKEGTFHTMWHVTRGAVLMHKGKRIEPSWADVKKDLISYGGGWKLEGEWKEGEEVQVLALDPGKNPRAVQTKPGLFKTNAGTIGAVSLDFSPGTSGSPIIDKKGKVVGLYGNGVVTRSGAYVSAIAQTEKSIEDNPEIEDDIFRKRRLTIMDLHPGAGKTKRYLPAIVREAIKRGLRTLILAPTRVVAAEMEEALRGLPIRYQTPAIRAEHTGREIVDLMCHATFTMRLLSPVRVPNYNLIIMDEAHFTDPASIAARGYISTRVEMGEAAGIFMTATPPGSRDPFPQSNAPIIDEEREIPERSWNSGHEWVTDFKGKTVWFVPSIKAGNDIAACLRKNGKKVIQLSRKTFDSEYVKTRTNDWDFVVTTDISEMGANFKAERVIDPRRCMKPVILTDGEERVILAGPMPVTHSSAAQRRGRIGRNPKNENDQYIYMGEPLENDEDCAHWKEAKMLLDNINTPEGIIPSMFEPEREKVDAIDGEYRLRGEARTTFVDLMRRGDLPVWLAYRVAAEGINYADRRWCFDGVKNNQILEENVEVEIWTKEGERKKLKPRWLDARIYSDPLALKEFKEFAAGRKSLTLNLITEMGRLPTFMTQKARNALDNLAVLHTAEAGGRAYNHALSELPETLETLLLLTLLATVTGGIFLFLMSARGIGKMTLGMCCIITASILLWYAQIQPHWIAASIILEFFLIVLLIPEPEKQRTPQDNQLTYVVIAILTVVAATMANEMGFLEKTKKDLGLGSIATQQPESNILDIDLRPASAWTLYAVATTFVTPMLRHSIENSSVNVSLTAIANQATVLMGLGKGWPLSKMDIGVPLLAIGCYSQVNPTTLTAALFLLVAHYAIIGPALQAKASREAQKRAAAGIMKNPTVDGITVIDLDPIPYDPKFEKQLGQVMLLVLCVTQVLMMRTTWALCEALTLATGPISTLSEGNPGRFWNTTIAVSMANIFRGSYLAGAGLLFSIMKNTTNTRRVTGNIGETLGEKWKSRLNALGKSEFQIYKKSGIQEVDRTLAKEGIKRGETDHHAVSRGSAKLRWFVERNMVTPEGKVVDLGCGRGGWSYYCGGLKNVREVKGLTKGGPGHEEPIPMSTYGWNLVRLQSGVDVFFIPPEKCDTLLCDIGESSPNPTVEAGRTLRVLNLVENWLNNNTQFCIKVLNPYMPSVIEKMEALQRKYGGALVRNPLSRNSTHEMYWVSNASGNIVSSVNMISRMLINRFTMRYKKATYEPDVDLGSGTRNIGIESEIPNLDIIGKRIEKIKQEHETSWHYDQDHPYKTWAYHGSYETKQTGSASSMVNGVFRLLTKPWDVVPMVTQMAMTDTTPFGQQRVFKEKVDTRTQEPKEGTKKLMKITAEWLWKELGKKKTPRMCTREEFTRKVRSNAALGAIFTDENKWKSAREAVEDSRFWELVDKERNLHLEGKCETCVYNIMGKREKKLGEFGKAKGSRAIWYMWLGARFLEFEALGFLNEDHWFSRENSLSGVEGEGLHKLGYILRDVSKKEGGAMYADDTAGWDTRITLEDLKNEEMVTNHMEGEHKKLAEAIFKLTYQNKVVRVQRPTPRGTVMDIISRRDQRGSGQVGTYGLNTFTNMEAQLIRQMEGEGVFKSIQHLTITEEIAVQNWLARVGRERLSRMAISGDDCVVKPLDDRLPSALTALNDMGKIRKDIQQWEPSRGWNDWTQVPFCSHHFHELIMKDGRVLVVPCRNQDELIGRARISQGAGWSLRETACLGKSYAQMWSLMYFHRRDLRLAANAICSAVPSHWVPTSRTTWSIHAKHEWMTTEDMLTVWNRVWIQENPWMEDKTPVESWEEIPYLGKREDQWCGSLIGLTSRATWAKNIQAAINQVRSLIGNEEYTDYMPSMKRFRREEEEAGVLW
Assay: Dengue-2 NS5 methyltransferase inhibitors, primary screen, biochemical, confirmation dose response (AID 588689)
Conditions: Dengue-2 NS5 methyltransferase capping enzyme assay, at 25 µM, stronger effect = higher value
[1] = measured here: pilot screen replicate inhibition

Structure (SMILES) | inhibition | inhibition [1] [%]
C/C=N\NC(=O)CNC(=O)CNC(=O)c1ccccc1 | -9.83% (inactive) | 
Oc1ccc(Cl)cc1CNC1CCCCC1 | -11.2% (inactive) | 
Oc1ccc(CNC2CCCCC2)cc1 | -4.06% (inactive) | 
CC(=O)NCCNC(=O)c1oc2ccccc2c1CSc1ncn[nH]1 | 0% (inactive) | 
Cc1cc(C)nc(N/N=C/c2ccccc2OCC(=O)O)n1 | 0% (inactive) | 
COc1ccc(N=Cc2nc(-c3ccccc3)oc2OC(C)=O)cc1 | -15.3% (inactive) | 
COc1cccc(N=Cc2nc(-c3ccccc3)oc2OC(C)=O)c1 | -7.76% (inactive) | 
O=C1c2ccccc2C(=O)N1c1ccccc1 | -3.62% (inactive) | 
COc1ccc(-c2noc(-c3ccccc3C(=O)NCc3ccco3)n2)cc1OC | -1.61% (inactive) | 
CCOC(=O)N1CCN(C(=O)/C=C/c2ccc(OC)c(OC)c2)CC1 | -5.82% (inactive) | 
COc1ccccc1/C=c1\sc2nc(-c3ccccc3OC)nn2c1=O | 5.01% (inactive) | 1.52
CCOc1ccccc1/C=c1\sc2ncnn2c1=O | 3.42% (inactive) | 
COc1ccccc1/C=C/C=c1\sc2nc(=O)c(Cc3ccccc3)nn2c1=O | -9.19% (inactive) | 
COc1ccccc1/C=c1\sc2nc(-c3ccco3)nn2c1=O | 20.1% (inactive) | 
Cc1cccc(NS(=O)(=O)c2ccc(NS(=O)(=O)c3cccs3)cc2)c1 | 13.3% (inactive) | 
N#C/C=C/N1CCC(Cc2ccccc2)CC1 | -4.96% (inactive) | 
N#CCCN(C(=O)COC(=O)Cc1ccc(Br)cc1)c1ccccc1 | -13.2% (inactive) | 
CC(C)c1[nH]c(=O)c(C#N)c2c1CSC(C)(C)C2 | -6.61% (inactive) | 
COc1ccc(C(CCN2CCOCC2)c2c(O)cc(OC)cc2OC)cc1 (stereo unspecified) | -0.7% (inactive) | 
OCc1ccccc1CNCc1ccccc1 | -5.52% (inactive) | 
Oc1ccccc1CNCc1ccccc1 | -2.38% (inactive) | 

Structure (SMILES) | inhibition | inhibition [1] [%]
CSc1ncccc1C(=O)OCc1cccc([N+](=O)[O-])c1 | 0% (inactive) | 
COc1ccc(NC(=O)N(C)C[C@@H]2OCc3cnnn3CCCC(=O)N([C@H](C)CO)C[C@H]2C)cc1 | 0.55% (inactive) | 
Cc1ccc(C(=O)Nc2ccc3cn[nH]c3c2)cc1S(=O)(=O)N1CCOCC1 | -0.88% (inactive) | 
O=c1oc2c3c4c(cc2c2c1CCC2)OCCN4CCC3 | 24.7% (inactive) | 
CC(C)c1cc(=O)oc2c3c4c(cc12)CCCN4CCC3 | 0% (inactive) | 
N/C(=N\OC(=O)CCC1CCCCC1)c1cccc([N+](=O)[O-])c1 | -1.88% (inactive) | 1.82
O=C(CSc1ccccc1)N1CCN(S(=O)(=O)c2ccccc2F)CC1 | 3.25% (inactive) | 
CCCCn1c(NC(=O)c2ccco2)c(S(=O)(=O)c2ccc(C)cc2)c2nc3ccccc3nc21 | -64.2% (inactive) | 
C=CCn1c(NC(=O)c2ccc(Br)o2)c(S(=O)(=O)c2ccccc2)c2nc3ccccc3nc21 | -4.19% (inactive) | 
OCCC1CN(Cc2cnn(-c3ccccc3Cl)c2)CCN1Cc1ccsc1 (stereo unspecified) | -2.26% (inactive) | 
CC(C)N(C(=O)[C@H]1C[C@H](CC(=O)NCCN2CCOCC2)C(=O)N2CCc3c([nH]c4cc(-c5ccco5)ccc34)[C@]12C)C(C)C | -6.51% (inactive) | 
Cc1nn(-c2ccccc2)c(C)c1-c1ccccc1O | -5.22% (inactive) | -6.7
Cc1cccc(C2c3c(n(C)c(=O)n(C)c3=O)N=C3c4ccccc4C(=O)C32)c1 (stereo unspecified) | 2.3% (inactive) | 
C=C(CC)C(=O)c1ccc(OCC(=O)O)c(Cl)c1Cl | -3.73% (inactive) | 
O=C(O)COc1ccc2nsnc2c1Cl | -9.55% (inactive) | 
CCOCCCNCC(O)c1ccccc1 (stereo unspecified) | 0% (inactive) | 
CC1(C)CC(=NO)CC(C)(C)N1 | 0% (inactive) | 
Cc1cc(NS(=O)(=O)c2ccccc2)c([N+](=O)[O-])cc1C | 4.34% (inactive) | 
COc1ccc(S(=O)(=O)/N=C2/NC(=O)/C(=C\c3cc(OC)c(OC)cc3[N+](=O)[O-])S2)cc1 | 2.45% (inactive) | 
COc1ccc([N+](=O)[O-])cc1NS(=O)(=O)c1ccccc1 | 5.1% (inactive) | 
COc1cc(C(=O)Nc2ccc(S(=O)(=O)Nc3ncccn3)cc2)c([N+](=O)[O-])cc1OC | 0.74% (inactive) | 

Structure (SMILES) | inhibition | inhibition [1] [%]
Cc1ccc(/C=N/NC(=O)C(C)Oc2cccc3ccccc23)o1 (stereo unspecified) | -3.22% (inactive) | 
CCC1(C)NC(=O)N(CC(=O)N2CCC(Cc3ccccc3)CC2)C1=O (stereo unspecified) | -9.76% (inactive) | 
CC(Cc1ccccc1)=NNc1ccc([N+](=O)[O-])cc1[N+](=O)[O-] | 10.5% (inactive) | 
C/C(CC(C)C)=N/Nc1ccc([N+](=O)[O-])cc1[N+](=O)[O-] | -3.83% (inactive) | 
CC(=O)NC(C)c1nc2ccccc2n1C(C)C (stereo unspecified) | -3.46% (inactive) | 
COc1ccc(/C=C/C=C2\NC(=S)NC2=O)cc1 | -2.15% (inactive) | 
CC(/C=C1\NC(=S)NC1=O)=C\c1ccccc1 | -7.18% (inactive) | 
CCC(C)(C(=O)NC1CCCC1)N(C(=O)CNC(=O)c1ccccc1)c1c(C)n(C)n(-c2ccccc2)c1=O (stereo unspecified) | 0% (inactive) | 
COc1ccc(CNC(=O)c2cc3ccccc3oc2=O)cc1 | -1.96% (inactive) | 
COc1ccc(CN(C)CC(=O)Nc2c(C)cccc2C)c(OC)c1 | 1.51% (inactive) | 
CCOc1cc(S(=O)(=O)Nc2cc(C)cc(C)c2)ccc1Cl | 0% (inactive) | 
COc1ccc(NS(=O)(=O)c2ccc(Cl)c(N)c2)cc1Br | -3.69% (inactive) | 
COc1ccccc1CCC(=O)N(C)CC(=O)Nc1ccc(F)cc1 | 1.3% (inactive) | 
O=C(NNc1cccc(Cl)c1)c1cccnc1Cl | -5.34% (inactive) | 
COc1cc(/C=C(\C#N)C(=O)Nc2cccc3ncccc23)cc(OC)c1OC | -57.5% (inactive) | 
COc1ccc(/C=C(/C#N)C(=O)Nc2ccccc2C)cc1C(=O)O | 0% (inactive) | 
O=C(CN1CCN(C(c2ccccc2)c2ccccc2)CC1)NC(=O)NCc1ccco1 | -1.64% (inactive) | 
Oc1ccc(/C=N/N(c2ccccc2)c2ccccc2)c(O)c1O | 9.52% (inactive) | 
CCN(CC)c1ccc(/C=N/N=C(c2ccccc2)c2ccccc2)c(O)c1 | -35.6% (inactive) | 
O=C(/C(=N/N=C/c1ccc(O)c(O)c1)c1ccccc1)c1ccccc1 | 7.23% (inactive) | 
COc1cc(/C=N/N=C(/C(=O)c2ccccc2)c2ccccc2)cc(OC)c1O | 0% (inactive) | 
